In all, about 5,500 compounds went through this assay and about 2,000 (36%) were called active. Inconclusive results (about 18%) are left out. Cut-off read from the data, not from the text of the source: active = normalized growth mostly below about 0.91 (no sharp cut-off); inconclusive = no clear call, values can overlap the other calls; inactive = mostly above about 0.92. Some of the results follow.
Test: chemical genetic growth profiling, strain panel (AID 1159580);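 note: tested at 20 µM; growth read once vehicle control cultures reached saturation at 30 °C; 1 = growth at the plate median or of vehicle wells; lower values mean less growth of the strain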
Conditions: growth OD

Measured: normalized growth

FC(F)(F)c1cccc(N2CCNCC2)c1
inactive: S. cerevisiae deletion strains, locus YJL187C, strain SWE1, hits give low values 0.999 | S. cerevisiae deletion strains, locus YJR043C, strain POL32, hits give low values 1 | S. cerevisiae deletion strains, locus YJR075W, strain HOC1, hits give low values 0.958 | S. cerevisiae deletion strains, locus YKL009W, strain mrt4, hits give low values 1 | S. cerevisiae deletion strains, locus YKL068W, hits give low values 0.997 | S. cerevisiae deletion strains, locus YKL085W, strain MDH1 (second series), hits give low values 0.995 | S. cerevisiae deletion strains, locus YKL085W, strain MDH1, hits give low values 0.995 | S. cerevisiae deletion strains, locus YKL160W, strain elf1, hits give low values 0.988 | S. cerevisiae deletion strains, locus YKL190W, strain CNB1, hits give low values 1.01 | S. cerevisiae deletion strains, locus YKR001C, strain vps1, hits give low values 0.992 | S. cerevisiae deletion strains, locus YKR026C, strain gcn3, hits give low values 1 | S. cerevisiae deletion strains, locus YKR091W, strain srl3, hits give low values 0.997 | S. cerevisiae deletion strains, locus YLL001W, strain dnm1, hits give low values 0.982 | S. cerevisiae deletion strains, locus YLL026W, hits give low values 0.991 | S. cerevisiae deletion strains, locus YLL041C, strain sdh2, hits give low values 1 | S. cerevisiae deletion strains, locus YLR027C, strain aat2, hits give low values 0.993 | S. cerevisiae deletion strains, locus YLR039C, strain RIC1, hits give low values 1.04 | S. cerevisiae deletion strains, locus YLR058C, strain SHM2, hits give low values 1.01 | S. cerevisiae deletion strains, locus YLR102C, strain apc9, hits give low values 0.984 | S. cerevisiae deletion strains, locus YLR221C, strain rsa3, hits give low values 0.993 | S. cerevisiae deletion strains, locus YLR258W, strain gsy2, hits give low values 0.981 | S. cerevisiae deletion strains, locus YLR262C, strain YPT6 (second series), hits give low values 0.981 | S. cerevisiae deletion strains, locus YLR262C, strain YPT6, hits give low values 0.991 | S. cerevisiae deletion strains, locus YLR268W, strain sec22, hits give low values 0.993 | S. cerevisiae deletion strains, locus YLR320W, strain mms22, hits give low values 0.968 | S. cerevisiae deletion strains, locus YLR330W, strain CHS5, hits give low values 1 | S. cerevisiae deletion strains, locus YLR342W, strain FKS1 (second series), hits give low values 0.937 | S. cerevisiae deletion strains, locus YLR342W, strain FKS1, hits give low values 0.997 | S. cerevisiae deletion strains, locus YLR357W, strain rsc2, hits give low values 0.989 | S. cerevisiae deletion strains, locus YLR370C, strain arc18, hits give low values 1.01 | S. cerevisiae deletion strains, locus YLR371W, strain rom2, hits give low values 0.98 | S. cerevisiae deletion strains, locus YLR384C, strain iki3, hits give low values 0.975 | S. cerevisiae deletion strains, locus YLR418C, strain cdc73, hits give low values 0.992 | S. cerevisiae deletion strains, locus YML016C, strain PPZ1, hits give low values 1.01 | S. cerevisiae deletion strains, locus YML032C, strain rad52, hits give low values 0.965 | S. cerevisiae deletion strains, locus YML120C, strain ndi1, hits give low values 0.999 | S. cerevisiae deletion strains, locus YML124C, strain tub3, hits give low values 0.991 | S. cerevisiae deletion strains, locus YMR058W, strain fet3, hits give low values 1.01 | S. cerevisiae deletion strains, locus YMR078C, strain ctf18, hits give low values 0.986 | S. cerevisiae deletion strains, locus YMR125W, strain sto1, hits give low values 0.968 | S. cerevisiae deletion strains, locus YMR129W, hits give low values 1.01 | S. cerevisiae deletion strains, locus YMR205C, strain PFK2, hits give low values 0.965 | S. cerevisiae deletion strains, locus YMR223W, strain ubp8, hits give low values 0.981 | S. cerevisiae deletion strains, locus YMR231W, strain pep5, hits give low values 0.999 | S. cerevisiae deletion strains, locus YMR263W, strain SAP30, hits give low values 0.999 | S. cerevisiae deletion strains, locus YMR307W, strain GAS1, hits give low values 0.996 | S. cerevisiae deletion strains, locus YNL067W, strain RPL9B, hits give low values 1.01 | S. cerevisiae deletion strains, locus YNL071W, strain lat1, hits give low values 0.996 | S. cerevisiae deletion strains, locus YNL153C, strain GIM3, hits give low values 1.01 | S. cerevisiae deletion strains, locus YNL209W, strain ssb2, hits give low values 0.994 | S. cerevisiae deletion strains, locus YNL233W, strain BNI4, hits give low values 1 | S. cerevisiae deletion strains, locus YNL248C, strain rpa49, hits give low values 1 | S. cerevisiae deletion strains, locus YNL250W, strain rad50, hits give low values 1.01 | S. cerevisiae deletion strains, locus YNL271C, strain bni1, hits give low values 0.978 | S. cerevisiae deletion strains, locus YNL298W, strain CLA4, hits give low values 0.992 | S. cerevisiae deletion strains, locus YNL307C, strain MCK1, hits give low values 0.992 | S. cerevisiae deletion strains, locus YNL322C, strain KRE1 (second series), hits give low values 0.986 | S. cerevisiae deletion strains, locus YNR049C, strain mso1, hits give low values 1.01 | S. cerevisiae deletion strains, locus YNR052C, strain pop2, hits give low values 0.985 | S. cerevisiae deletion strains, locus YOL006C, strain TOP1, hits give low values 1.04 | S. cerevisiae deletion strains, locus YOL012C, strain htz1 0.923 | S. cerevisiae deletion strains, locus YOL147C, strain pex11, hits give low values 0.989 | S. cerevisiae deletion strains, locus YOR001W, strain rrp6, hits give low values 0.985 | S. cerevisiae deletion strains, locus YOR061W, strain CKA2, hits give low values 1.01 | S. cerevisiae deletion strains, locus YOR069W, strain VPS5, hits give low values 1 | S. cerevisiae deletion strains, locus YOR070C, strain gyp1, hits give low values 0.995 | S. cerevisiae deletion strains, locus YOR080W, strain dia2, hits give low values 0.98 | S. cerevisiae deletion strains, locus YOR083W, strain WHI5, hits give low values 1.03 | S. cerevisiae deletion strains, locus YOR106W, strain vam3, hits give low values 1 | S. cerevisiae deletion strains, locus YOR136W, strain idh2, hits give low values 0.987 | S. cerevisiae deletion strains, locus YOR144C, strain elg1, hits give low values 0.983 | S. cerevisiae deletion strains, locus YOR184W, strain ser1, hits give low values 1.03 | S. cerevisiae deletion strains, locus YOR265W, strain rbl2, hits give low values 0.993 | S. cerevisiae deletion strains, locus YOR270C, strain vph1, hits give low values 1.07 | S. cerevisiae deletion strains, locus YOR290C, strain snf2, hits give low values 0.973 | S. cerevisiae deletion strains, locus YOR316C, strain cot1, hits give low values 0.997 | S. cerevisiae deletion strains, locus YPL051W, strain arl3, hits give low values 0.993 | S. cerevisiae deletion strains, locus YPL055C, strain LGE1, hits give low values 1 | S. cerevisiae deletion strains, locus YPL078C, strain atp4, hits give low values 1.01 | S. cerevisiae deletion strains, locus YPL106C, strain sse1, hits give low values 0.947 | S. cerevisiae deletion strains, locus YPL240C, strain hsp82, hits give low values 0.989 | S. cerevisiae deletion strains, locus YPR119W, strain clb2, hits give low values 0.984 | S. cerevisiae deletion strains, locus YPR141C, strain kar3, hits give low values 0.988 | S. cerevisiae deletion strains, locus YPR163C, strain tif3, hits give low values 0.989 | S. cerevisiae deletion strains, locus YPR167C, strain met16, hits give low values 0.988 | S. cerevisiae deletion strains, strain wtn01, hits give low values 0.966 | S. cerevisiae strains, strain wild type, hits give low values 1.01

Source: PubChem BioAssay AID1159580 (chemical genetic matrix, 2015)
